# Results taken from PubChem BioAssay AID540276 (National Center for Advancing Translational Sciences (NCATS), 2011).
# “And” between values parts separate entries of the source, which are not always exact repeats. Equal entries are not always repeated. Hit rate of the full screen: of about 300,000 compounds, about 5,400 (1.8%) were called active. Roughly 28% stayed inconclusive and do not appear here. The call rests on the fitted dose curve; tested in HEK293 cells. Shown is part of a subset that was picked to be rich in actives. Where a structure was tested more than once in an assay, its records may differ in their call.
# Experiment: qHTS for inhibitors of binding or entry into cells for Marburg Virus
# Conditions: Marburg virus pseudotyped entry inhibition, cell reporter; series mostly up to 37.8 µM; activity change, negative = inhibition: at the top concentration
# On the % scale 0 is the no-effect control and ±100 the full control effect; potency means the concentration at half of the fitted maximal effect.
SMILES,"activity change, negative = inhibition",Potency
Cc1nn(-c2ccccc2)c2c1[C@@H](c1ccc(F)cc1F)C(C#N)=C(N)O2,-0.0796% (inactive),
CC1CC(C)CN(CC(=O)Nc2ccc(S(N)(=O)=O)cc2)C1 (stereo not given),0% (inactive),
CC1CCCCC1NC(=O)/C(C#N)=C/C=C/c1ccccc1[N+](=O)[O-] (stereo not given),,2.82 µM (active)
O=C(Cc1ccc(Br)cc1)N1CCN(c2ccccn2)CC1,6.67% (inactive),
Cc1c(Cl)c([N+](=O)[O-])nn1CC(=O)NCCCN1CCOCC1,-0.45% [at 46.1 µM] (inactive),
COc1ccc(-c2nn(-c3ccccc3)cc2/C=N/Nc2ccccn2)cc1OC,,13 µM (active)
CCCC(CNC(=O)COC(=O)C1=NNC(=O)CC1)c1ccc(Cl)cc1Cl (stereo not given),-8.92% [at 46.1 µM] (inactive),
Cc1cc(S(=O)(=O)N2CCOCC2)ccc1OCC(=O)N1CCOCC1,1.56% [at 46.1 µM] (inactive),
N=c1oc2ccccc2cc1C(=O)NCc1ccccc1,6.37% (inactive),
COC(=O)Cc1nc2c(N)nc(N)nc2[nH]c1=O,-8.16% [at 46.1 µM] (inactive),
COc1ccc(N=C2C=CC(=O)O2)cc1,-4.62% [at 46.1 µM] (inactive),
Cc1ccc(S(=O)(=O)C(C#N)c2nc3ccccc3nc2N2CCCC2)cc1C (stereo not given),-9.41% (inactive),
CC1CCCCC1NC(=O)COc1ccc(C#N)cc1 (stereo not given),-11.3% (inactive),
Cc1ccc(C)c(NS(=O)(=O)c2ccc(OCC(=O)NCc3cccnc3)cc2)c1,,inactive
O=C1C=C(NS(=O)(=O)c2ccccc2)C(=O)c2ccccc21,-2.09% [at 46.1 µM] (inactive),
Cc1ccc2nc(SCC(=O)NC3CCCC3)[nH]c2c1,24.9% [at 46.1 µM] (inactive),
CCC(=O)N1CCc2cc(Br)c(S(=O)(=O)NCCN3CCCCC3CC)cc21 (stereo not given),1.26% (inactive),
COc1ccc(C2=NC3(CCCCC3)N(CC(=O)Nc3ccc(C(C)C)cc3)C2=O)cc1,,11.2 µM (active)
CCC(C)(NC(=O)c1ccccn1)C(=O)NC1CCCCC1 (stereo not given),-6.35% (inactive),
CN(Cc1ccc(F)cc1)C(=O)CN1C(=O)c2ccccc2S1(=O)=O,1.59% (inactive),
Fc1ccc([C@H]2C3=C(Nc4ncnn42)c2ccccc2O[C@H]3c2ccncc2)cc1,-11% (inactive),
CC/C(=C\c1ccc(Cl)cc1)c1ccncc1,-7.96% (inactive),

SMILES,"activity change, negative = inhibition",Potency
CCOc1cc(NC(=O)c2ccccn2)c(OCC)cc1NC(=O)c1ccc(OC)cc1,-24.5% [at 46.1 µM] (inactive),
COc1cccc(C(=O)NNC(=O)c2cccc(F)c2)c1,6.02% (inactive),
CCN(CC)c1ccc(NC(=O)c2ccc(Cl)nc2)cc1,,7.08 µM (active)
CCOC(=O)c1cn(CC(=O)Nc2ccc(C(C)C)cc2)nn1,0.84% (inactive),
COc1ccc(N(CC(=O)N2CCOCC2)S(=O)(=O)c2ccccc2)cc1Cl,16.6% (inactive),
C/C(CC(=O)Nc1ccc(C)cc1C)=N\NC(=O)C(C)C,24.7% [at 46.1 µM] (inactive),
N=c1n(CCc2ccccc2)c2ccccc2n1Cc1ccccc1F,,5.17 µM (active)
O=C(COc1ccccc1F)NNC(=O)c1ccc(N2CCCCC2)c([N+](=O)[O-])c1,4.78% (inactive),
Cc1ccc(S(=O)(=O)N(C)C2(C)CCS(=O)(=O)C2)cc1 (stereo not given),-16.6% (inactive),
COc1ccc(C(=O)NC2CCCc3c2cnn3-c2cccc(C)c2C)c(OC)n1 (stereo not given),,0.708 µM (active)
COCCN1C(=O)N(c2ccc(Cl)cc2)C(=O)C1CC(=O)Nc1cc(OC)cc(OC)c1 (stereo not given),-6.26% (inactive),
COc1cccc(NC(=O)CCc2nnc3ccc(N4CCC(C)CC4)nn23)c1,-5.71% [at 46.1 µM] (inactive),
COC(=O)CC=C[C@@H](C)[C@H](NC(=O)OCC(Cl)(Cl)Cl)c1ccc2ccccc2c1,-17.9% [at 14.2 µM] (inactive),
CC(=O)N1CCOc2ccc(S(=O)(=O)N3CCC(C(=O)Nc4ccccc4F)CC3)cc21,-3.88% [at 46.1 µM] (inactive),
Cc1cccc(CN2CCC(n3nccc3NC(=O)c3ccccc3C)CC2)n1,5.62% (inactive),
C=C(C)C(=O)Nc1cccc(C(C)=O)c1,-7.5% (inactive),
Cc1cccnc1CC(C)NC(=O)c1cc(COc2cncc(Cl)c2)on1 (stereo not given),-5.56% [at 46.1 µM] (inactive),
NC(=O)Nc1cccc(C(F)(F)F)c1,-9.89% (inactive),
Oc1cc2c(cc1O)CN(C(=S)NCCc1ccc(Cl)cc1)CCC2,,inactive and 355 nM (active)
COC(=O)Cc1ccc(NC(=S)NCc2ccccc2)cc1,1.35% (inactive),
c1ccc2cc(OCCN3CCCC3)ccc2c1,-7.89% (inactive),
Cc1ccc2nc3n(c(=O)c2c1)CCC3,-3.59% (inactive),

SMILES,"activity change, negative = inhibition",Potency
COCCNc1nc(N)c([N+](=O)[O-])c(N2CCCCCC2)n1,4.6% [at 46.1 µM] (inactive),
CCCC(=O)Nc1ccc(C(=O)N/N=C/c2ccc[nH]2)cc1,,7.08 µM (active)
Cc1ccc(NC(=S)NCCc2ccc(Cl)cc2)c(C)c1,-20.5% (inactive),
CCN(CCCNC(=O)c1cc2c(=O)n(CC)c3ccccc3c2s1)Cc1ccccc1,,4.47 µM (active)
S=C(NCCc1ccccc1)Nc1ccccc1,-26.5% (inactive),
CC(=O)OC1C2(CC3N4C(=O)C5(CO)SSC4(CC31O)C(=O)N5C)OC(C)C(C)(C)C2=O (stereo not given),,1.41 µM (active)
Cc1noc(/C=C/N(C)C)c1S(=O)(=O)N1CCCC(C(=O)Nc2cccc(F)c2)C1 (stereo not given),-19.2% [at 46.1 µM] (inactive),
O=C1CCCN1C(=O)COc1ccc([N+](=O)[O-])cc1,-4.97% [at 46.1 µM] (inactive),
O=C1c2cccc3cccc(c23)C(=O)N1CCCCCc1n[nH]c(=S)o1,-2.52% [at 46.1 µM] (inactive),
O=C1NCC(Nc2ccccc2)C(=O)N1 (stereo not given),-1.5% (inactive),
CC1(C)C(C=C(Cl)Cl)C1C(=O)N(Cc1ccc(Cl)cc1)C1CCS(=O)(=O)C1 (stereo not given),,12.6 µM (active)
O=C(COC(=O)c1cccc(Cl)c1)NC(=O)NCc1ccccc1,4.11% (inactive),
COCCCNC(=O)[C@@H](C#N)c1nc2ccccc2nc1N1CCN(Cc2ccccc2)CC1,3.25% (inactive),
CN(CC(O)COc1ccc(S(=O)(=O)N2CCOCC2)cc1Cl)C1CCCCC1 (stereo not given),,10 µM (active)
COc1ccc(NC(=O)NC(C)c2c(-n3cccc3)sc(C)c2C)cc1OC (stereo not given),-7.63% [at 46.1 µM] (inactive),
Cc1cccc2cc(CN(Cc3nnnn3Cc3ccccc3)C3CCCC3)c(=O)[nH]c12,,16.4 µM (active)
COC(=O)C/C=C/[C@@H](C)[C@@H](/C=N/OC[C@@H](O)[C@H]1O[C@@H]2OC(C)(C)O[C@@H]2[C@H]1O)OC,21.9% [at 14.2 µM] (inactive),
Oc1cccc(C2c3[nH]c4ccccc4c3CCN2Cc2cnn(-c3ccccc3)c2)c1 (stereo not given),-8.18% [at 46.1 µM] (inactive),
CCOC(=O)C1(Cc2ccccc2C)CCCN(C(=O)c2ccc(COC)o2)C1 (stereo not given),-28% (inactive),
COC(=O)CC(CC(=O)OC)n1cccc1,28.2% (inactive),
O=C(CSC(=S)N1CCOCC1)c1cc(Br)cc(Br)c1O,11.4% [at 46.1 µM] (inactive),
